Source: PubChem BioAssay (Tox21)
Several values for one entry are separate records, joined by “and”; a condition that tells them apart may be missing. Equal values may be shown once. Inconclusive results are not listed. Activity calls are given as the source filed them. Unless noted, the call rests on the fitted dose curve; in most records, active means well fitted curve in the direction sought with a large enough effect in the repeat runs; inconclusive means weak or mixed curves; inactive means no such curve, though single readings can be large; an effect the other way counts as inactive or inconclusive.

How the values were obtained:
[1] = A CellTox Green Cytotoxicity Assay to monitor cytotoxicity in HEK293 cells - 32 hour (AID 1224881); further: nearly all actives have a fitted effect of over 40% in size; further: potency means the concentration at half of the fitted maximal effect
Outline: (§1)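 Cells (HEK293, 600/well) and dye reagent are dispensed together. After 5 h at 37 C, 23 nL compound is pinned in. Plates stay at 37 C for 40 h with fluorescence read at 0h, 8h, 16h, 24h, 32h and 40h.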

[2] = A CellTox Green Cytotoxicity Assay to monitor cytotoxicity in HepG2 cells - 0 hour (AID 1224882); further: nearly all actives have a fitted effect of over 35% in size
Outline: (§2)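 Cells and non-lytic dye reagent are dispensed together (600 HepG2 cells/well) and incubated 5 h before DMSO compound transfer. Kinetic fluorescence is then recorded in the same wells during 40 h at 37 C.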

[3] = A CellTox Green Cytotoxicity Assay to monitor cytotoxicity in HEK293 cells - 8 hour (AID 1224884); further: nearly all actives have a fitted effect of over 35% in size; further: potency means the concentration at half of the fitted maximal effect
Outline: as §1

[4] = qHTS RealTime-Glo MT Cell Viability Assay in HepG2 cells - 16 hour (AID 1224885); further: nearly all actives have a fitted effect of over 50% in size
Outline: (§3)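 Real-time, nonlytic viability: 600 HepG2 cells/well mixed with NanoLuc enzyme plus prosubstrate; 5 h settle, compound (DMSO) added by pintool; luminescence monitored over 40 h at 37 C.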

[5] = qHTS RealTime-Glo MT Cell Viability Assay in HEK293 cells - 8 hour (AID 1224887); further: nearly all actives have a fitted effect of over 50% in size; further: potency means the concentration at half of the fitted maximal effect; on activity change, negative = cytotoxicity: top concentration of the series differs between compounds
Outline: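 Real-time viability in HEK293: signal arises when living cells convert a prosubstrate for NanoLuc in the medium, so luminescence tracks viable cell number. Compound (23 nL, DMSO) added 5 h post-seeding; kinetic reads at 0–40 h, 37 C.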

[6] = A CellTox Green Cytotoxicity Assay to monitor cytotoxicity in HEK293 cells - 16 hour (AID 1224888); further: nearly all actives have a fitted effect of over 35% in size; further: potency means the concentration at half of the fitted maximal effect
Outline: as §1

[7] = qHTS RealTime-Glo MT Cell Viability Assay in HepG2 cells - 0 hour (AID 1224889); further: nearly all actives have a fitted effect of over 50% in size
Outline: as §3

[8] = A CellTox Green Cytotoxicity Assay to monitor cytotoxicity in HepG2 cells - 8 hour (AID 1224890); further: nearly all actives have a fitted effect of over 45% in size; further: potency means the concentration at half of the fitted maximal effect
Outline: as §2

[9] = qHTS assay to identify small molecule antagonists of the androgen receptor (AR) signaling pathway using the MDA cell line in the presence of 0.5 nM R1881 - cell viability counter screen (AID 1259242); further: nearly all actives have a fitted effect of over 45% in size; further: potency means the concentration at half of the fitted maximal effect
Outline: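 Steps: plate MDA-kb2 cells, rest 5 hr at 37C without CO2; pin in compounds in DMSO; add R1881 to 0.5 nM final; incubate 16 hr; add CellTiter-Fluor, 30 min; read fluorescence.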

[10] = qHTS assay to identify small molecule phospholipidosis (PLD) inducers (AID 1259344; active means well fitted curve in the direction sought with a large enough effect; an effect the other way counts as inactive or inconclusive)
Outline: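 Accumulated phospholipid, stained red by LipidTOX during 24 h compound treatment of HepG2 cells at 37 C, is quantified from images as pit number and intensity, normalised per cell using Hoechst-stained nuclei.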

[11] = qHTS assay to identify small molecule HDAC inhibitors (AID 1259364); further: potency means the concentration at half of the fitted maximal effect;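 further: wild-type HCT-116 cells with endogenous class I/II HDAC activity; nearly all actives have a fitted effect of over 45% in size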; on activity change, negative = inhibition: top concentration of the series differs between compounds
Outline: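 Cells (HCT-116, wild type) are seeded at 1,500 per well, incubated overnight, treated with compound in DMSO for 2 hr, then developed with HDAC-Glo I/II reagent for 30 min at room temperature.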

[12] = qHTS assay to identify small molecule HDAC inhibitors - cell viability counter screen (AID 1259365); further: nearly all actives have a fitted effect of over 50% in size; further: potency means the concentration at half of the fitted maximal effect; on activity change, negative = cytotoxicity: series mostly up to about 92 µM
Outline: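 HCT-116 wild-type, overnight attachment; 2hr drug exposure, 37C; CellTiter-Glo luminescent ATP readout after 30min RT.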

[13] = qHTS assay to identify small molecule agonists of the sonic hedgehog signaling (Shh) pathway - cell viability counter screen (AID 1259366); further: nearly all actives have a fitted effect of over 50% in size; further: potency means the concentration at half of the fitted maximal effect
Outline: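 Compounds in DMSO were pin-transferred onto 3T3 Gli1-Luc cells that had settled 4hr; plates then stood 24hr at 37C and 5% CO2. One hour before the end, CellTiter-Fluor was added and fluorescence recorded.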

[14] = qHTS assay to identify small molecule antagonists of the sonic hedgehog signaling (Shh) pathway - cell viability counter screen (AID 1259367); further: nearly all actives have a fitted effect of over 55% in size; further: potency means the concentration at half of the fitted maximal effect
Outline: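 CellTiter-Fluor signal in conditioned medium-stimulated 3T3 Gli1-Luc cells, 23 hr compound exposure, 37C.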

[15] = qHTS assay to identify small molecule agonists of the sonic hedgehog signaling (Shh) pathway (AID 1259368; calls by dose curve;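 further: NIH/3T3-derived 3T3Gli1-Luc cells carrying a stable Gli1-driven firefly luciferase reporter; series mostly up to about 92 µM; nearly all actives have a fitted effect of over 15% in size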)
Outline: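 Cells of a mouse NIH/3T3 clone stably expressing luciferase under the Gli1 transcriptional response element are exposed to test chemicals for 24 hr at 37 C. Pathway activation is detected as a rise in luminescence.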

[16] = qHTS assay to identify small molecule antagonists of the estrogen receptor alpha (ER-alpha) signaling pathway using the BG1 cell line in the presence of 0.1 nM 17-beta-estradiol - cell viability counter screen (AID 1259241); further: nearly all actives have a fitted effect of over 40% in size; further: potency means the concentration at half of the fitted maximal effect
Outline: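 Following 5 days in phenol red-free medium with charcoal-stripped serum, VM7Luc4E2 cells received test compounds alongside 0.1 nM 17beta-estradiol (final) at 37C for 22 hr. Live cells were then quantified via protease-substrate fluorescence.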

[17] = qHTS RealTime-Glo MT Cell Viability Assay in HEK293 cells - 24 hour (AID 1224886); further: nearly all actives have a fitted effect of over 50% in size; further: potency means the concentration at half of the fitted maximal effect; on activity change, negative = cytotoxicity: top concentration of the series differs between compounds
Outline: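 Cells + reagent dispensed (600 cells/well, HEK293) → 5 h at 37 C/5% CO2 → 23 nL compound in DMSO pinned → 40 h at 37 C → luminescence read at 0, 8, 16, 24, 32, 40 h.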

[18] = A CellTox Green Cytotoxicity Assay to monitor cytotoxicity in HepG2 cells - 32 hour (AID 1224883); further: nearly all actives have a fitted effect of over 50% in size
Outline: as §2

[19] = biological target: Estrogen receptor (Homo sapiens) (UniProt P03372); test: qHTS assay to identify small molecule antagonists of the estrogen receptor alpha (ER-alpha) signaling pathway using the BG1 cell line in the presence of 0.1 nM 17-beta-estradiol (AID 1259244); further: nearly all actives have a fitted effect of over 50% in size
Chain of Estrogen receptor (Homo sapiens) (P03372 whole entry, looked up): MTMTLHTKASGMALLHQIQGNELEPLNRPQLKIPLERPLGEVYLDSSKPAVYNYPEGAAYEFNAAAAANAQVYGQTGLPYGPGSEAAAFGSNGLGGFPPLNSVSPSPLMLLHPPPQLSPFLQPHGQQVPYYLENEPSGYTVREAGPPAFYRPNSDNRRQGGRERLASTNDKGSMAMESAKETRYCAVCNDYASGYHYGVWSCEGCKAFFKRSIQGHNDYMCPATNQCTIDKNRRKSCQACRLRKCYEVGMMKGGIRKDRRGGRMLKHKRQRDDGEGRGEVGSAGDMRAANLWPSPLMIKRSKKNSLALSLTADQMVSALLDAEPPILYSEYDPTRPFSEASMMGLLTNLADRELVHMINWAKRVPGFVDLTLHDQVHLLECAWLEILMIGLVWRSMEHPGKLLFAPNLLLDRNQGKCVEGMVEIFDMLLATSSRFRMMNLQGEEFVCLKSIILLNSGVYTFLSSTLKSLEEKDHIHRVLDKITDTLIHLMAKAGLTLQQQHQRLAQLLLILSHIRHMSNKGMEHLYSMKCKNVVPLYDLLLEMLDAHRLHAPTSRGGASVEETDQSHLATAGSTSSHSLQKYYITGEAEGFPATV
Outline: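 Antagonist mode: compounds in DMSO are pinned onto VM7Luc4E2 reporter cells, 0.1 nM final 17beta-estradiol is added, and after 22 h at 37C luciferase luminescence is measured with ONE-Glo.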
On the % scale 0 is the no-effect control and ±100 the full control effect.

CN1CCc2cc(Cl)c(O)cc2[C@H]2c3ccccc3CC[C@@H]21
inactive: Potency [1] | Potency [2] | Potency [3] | Potency [4] | Potency [5] | Potency [6] | Potency [7] | Potency [8] | Potency [9] | outcome [10] | Potency [11] | Potency [12] | Potency [15]
active: Potency [13] 4.73 µM | Potency [14] 11.9 µM

CNC(=O)O/N=C(\C)C(C)S(C)(=O)=O (stereo not given)
inactive: Potency [1] | Potency [2] | Potency [3] | Potency [4] | Potency [5] | Potency [6] | Potency [7] | Potency [8] | Potency [16] | Potency [9] | Potency [11] | Potency [12] | Potency [13] | Potency [15]

CC(=O)[O-].CC(=O)[O-].O.O.[Zn+2]
inactive: Potency [1] | Potency [2] | Potency [3] | Potency [4] | Potency [17] | Potency [5] | Potency [6] | Potency [7] | Potency [8] | Potency [16] | Potency [9] | Potency [11] | Potency [12] | Potency [13] | Potency [14] | Potency [15]

CC1(C)[C@H](/C=C2\CCSC2=O)[C@@H]1C(=O)OCc1coc(Cc2ccccc2)c1
active: Potency [5] 38.9 µM
inactive: Potency [1] | Potency [2] | Potency [18] | Potency [6] | Potency [7] | Potency [8] | Potency [16] | Potency [9] | Potency [12] | Potency [13] | Potency [14] | Potency [15]

Nc1ccc(Cl)cc1C(=O)c1ccccc1F
inactive: Potency [1] | Potency [2] | Potency [3] | Potency [4] | Potency [17] | Potency [5] | Potency [6] | Potency [7] | Potency [8] | Potency [16] | Potency [9] | Potency [19] | Potency [11] | Potency [12] | Potency [13] | Potency [14] | Potency [15]

Cc1cc(C2CC2)nc(Nc2ccccc2)n1
active: Potency [5] 21.9 µM | Potency [11] 24.3 µM | Potency [13] 48.6 µM
inactive: Potency [1] | Potency [2] | Potency [6] | Potency [7] | Potency [16] | Potency [9] | Potency [12] | Potency [15]

Clc1ccc(C2(Cn3cncn3)OCCO2)c(Cl)c1
inactive: Potency [1] | Potency [18] | Potency [3] | Potency [4] | Potency [17] | Potency [5] | Potency [6] | Potency [7] | Potency [16] | Potency [9] | Potency [19] | outcome [10] | Potency [11] | Potency [12] | Potency [13] | Potency [14] | Potency [15]

CCNc1nc(NC(C)C(C)C)nc(SC)n1 (stereo not given)
inactive: Potency [1] | Potency [2] | Potency [4] | Potency [17] | Potency [5] | Potency [6] | Potency [7] | Potency [16] | Potency [9] | Potency [19] | Potency [11] | Potency [12] | Potency [13] | Potency [14] | Potency [15]

Cc1ccccc1OP(=O)(Oc1ccccc1C)Oc1ccccc1C
inactive: Potency [1] | Potency [18] | Potency [3] | Potency [4] | Potency [6] | Potency [7] | Potency [8] | Potency [16] | Potency [9] | Potency [19] | Potency [11] | Potency [12] | Potency [13] | Potency [15]

CCC(C)Nc1c([N+](=O)[O-])cc(C(C)(C)C)cc1[N+](=O)[O-] (stereo not given)
inactive: Potency [1] | Potency [2] | Potency [4] | Potency [6] | Potency [7] | Potency [8] | Potency [16] | Potency [9] | Potency [19] | Potency [11] | Potency [12] | Potency [13] | Potency [14] | Potency [15]

COCCC#N
inactive: Potency [1] | Potency [2] | Potency [3] | Potency [4] | Potency [5] | Potency [6] | Potency [7] | Potency [16] | Potency [9] | Potency [11] | Potency [12] | Potency [13] | Potency [14] | Potency [15]

[O]=[Cr](=[O])([OH])[O][Cr](=[O])(=[O])[OH]
active: Potency [17] 12.4 µM and 6.9 µM | Potency [13] 30.9 µM and 30.6 µM | Potency [14] 21.9 µM and 30.6 µM
inactive: Potency [1] | Potency [2] | Potency [3] | Potency [6] | Potency [7] | Potency [8] | Potency [16] | Potency [9] | outcome [10] | Potency [11] | Potency [12] | Potency [15]

CC(C)c1c(CN(C)C(C)Cc2ccccc2)n(C)n(-c2ccccc2)c1=O (stereo not given)
inactive: Potency [1] | Potency [2] | Potency [4] | Potency [6] | Potency [8] | Potency [16] | Potency [9] | Potency [19] | outcome [10] | Potency [12] | Potency [13] | Potency [14] | Potency [15]

CCO/N=C(\CC)C1=C(O)CC(c2c(C)cc(C)cc2C)CC1=O (stereo not given)
inactive: Potency [1] | Potency [2] | Potency [3] | Potency [4] | Potency [6] | Potency [16] | Potency [9] | Potency [19] | Potency [11] | Potency [12] | Potency [13] | Potency [14] | Potency [15]

CC(=O)[O][Sn]([c]1ccccc1)([c]1ccccc1)[c]1ccccc1
active: Potency [1] 219 nM | Potency [3] 347 nM | Potency [17] 43.6 nM | Potency [5] 0.123 µM | Potency [6] 347 nM | Potency [8] 13.8 µM | Potency [16] 545 nM | Potency [9] 306 nM | Potency [12] 54.5 µM | Potency [13] 0.0545 µM | Potency [14] 0.109 µM
inactive: Potency [2] | Potency [19] | Potency [11] | Potency [15]

CC(=O)[O-].CC(=O)[O-].CC(=O)[O-].[Sb+3]
inactive: cytotoxicity increase [1] 3.11% [at 2.72 µM] | cytotoxicity [2] -11% [at 2.72 µM] | cytotoxicity increase [3] -0.782% [at 2.72 µM] | activity change, negative = cytotoxic [4] -7.09% [at 2.72 µM] | activity change, negative = cytotoxicity [5] -4.44% [at 2.72 µM] | activity change [6] 0.422% [at 2.72 µM, hits give high values] | cytotoxicity increase [8] -8.87% [at 2.72 µM] | activity change, negative = cytotoxicity [16] -1.06% [at 3.27 µM] | viability change, negative = cytotoxic [9] 2.35% [at 3.26 µM] | activity change, negative = inhibition [11] 2.54% [at 3.27 µM] | activity change, negative = cytotoxicity [12] -3.57% [at 3.27 µM] | viability change, negative = cytotoxic [13] 5.24% [at 3.27 µM] | viability change, negative = cytotoxic [14] 4.31% [at 3.27 µM] | activity change [15] 0.122% [at 3.27 µM, hits give high values]
